Results published in PubChem BioAssay (NCI).
The panel holds about 79,000 compounds, 15% with a hit somewhere; the sample as a whole holds those more often. A number with no mark means an inactive call. The source made the active and inactive calls. Rule as the data show it: active = growth inhibition above about 70%; inactive = the rest.

Tests used:
[1] = NCI Yeast Anticancer Drug Screen. Data for the rad50 strain (AID 155);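 also: 0% = growth of vehicle-only cultures of the same strain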; details: S. cerevisiae rad50 strain growth inhibition; at 50.0 µM; hits give high values
Summary of the method: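 Cells are treated with compound, grown, and their growth is then scored against vehicle-only cultures of the same repair-deficient yeast strain.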

[2] = NCI Yeast Anticancer Drug Screen. Data for the mec2-1 strain (AID 157); details: S. cerevisiae mec2-1 strain, at 50.0 µM, hits give high values
Summary of the method: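 mec2-1 yeast strain, carrying an alteration in DNA damage repair or cell cycle control, was exposed to compounds; growth inhibition was measured relative to vehicle-treated controls.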

[3] = NCI Yeast Anticancer Drug Screen. Data for the sgs1 mgt1 strain (AID 161);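 also: 0% = growth of cultures given vehicle only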; details: S. cerevisiae sgs1 mgt1 strain, at 50.0 µM, hits give high values
Summary of the method: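 Yeast cells carrying a defined DNA-repair defect were exposed to test compounds. Growth inhibition was measured relative to vehicle-treated controls.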

[4] = NCI Yeast Anticancer Drug Screen. Data for the cln2 rad14 strain (AID 165);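 also: 0% = growth equal to vehicle treated cultures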; details: S. cerevisiae cln2 rad14 strain, at 50.0 µM, hits give high values
Summary of the method: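 Yeast carrying cln2 and rad14 alterations (cell cycle control and DNA damage repair) were exposed to compounds. Growth inhibition was measured against vehicle-treated controls.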

[5] = NCI Yeast Anticancer Drug Screen. Data for the bub3 strain (AID 167); details: S. cerevisiae bub3 mutant strain, at 50.0 µM, hits give high values
Summary of the method: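 Part of a panel of yeast mutants defective in DNA damage repair or cell cycle regulation. Each strain is grown with compound, and inhibition is calculated relative to solvent-treated cultures.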

[6] = NCI Yeast Anticancer Drug Screen. Data for the mlh1 rad18 strain (AID 175); details: S. cerevisiae mlh1 rad18 strain growth inhibition; at 50.0 µM; hits give high values
Summary of the method: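 Growth inhibition of the yeast strain was measured after compound exposure and expressed relative to vehicle-treated controls. The strain carries defined defects in DNA damage repair.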

Row | Compound | growth inhibition [1] | growth inhibition [2] | growth inhibition [3] | growth inhibition [4] | growth inhibition [5] | growth inhibition [6]
1 | O=C(CC1=NC2NN(c3ccccc3)C(=O)C2=C1CC(=O)c1ccc([N+](=O)[O-])cc1)c1ccc([N+](=O)[O-])cc1 (stereo unspecified) | 42.1% | -11.4% | 3.4% | 2.7% | 19.9% | 32%
2 | C=C[C@@H]1C(CO)=CCC2[C@H]1CCC1C(C)(C)C(=O)CC[C@]21C (stereo partly specified) | -7.95% | -13.4% | -5.7% | 2.7% | 0.05% | -47.1%
3 | O=C(Cc1ccccn1)c1cccnc1 | -1.15% | -9.7% | -4.75% | -27.2% | -17% | -4.25%
4 | CCCCCCCCCCCC(=O)C1=C(O)C(O)CCC1=O (stereo unspecified) | -1.35% | -4.7% | -6.55% | -50% | -7.4% | -16.9%
5 | O=[N+]([O-])c1cc(Cl)cc2c1-c1c(Cl)cc(Cl)cc1C2 | 16.8% | 28.3% | 7.65% | 20.8% | -6.25% | 4.05%
6 | C[N+](C)(N)Cc1csc(-c2ccc(Cl)cc2)n1 | -31.3% | -39.3% | -12.7% | -8.1% | -24.6% | -10.5%
7 | COC1C(/C=C/C(C)=O)OC2OC(C)(C)OC21 (stereo unspecified) | 1.7% | 1.35% | 3.85% | -9.45% | 2.3% | -1.55%
8 | O=C(OC1CCc2ccccc2C1)c1ccc(N=Nc2ccccc2)cc1 (stereo unspecified) | 24.5% | 5.55% | 20.7% | -39.8% | 5.95% | 18.9%
9 | COc1c(Cl)c(Cl)c2ncc(Cl)cc2c1Cl | -3.7% | -3.3% | -3.5% | -29.1% | 14.8% | -14.9%
10 | COc1ccc(/C=C/C(=O)OCCC(C)C)cc1 | 3.7% | -16.3% | 3.5% | 16.9% | -21.2% | -16.7%
11 | NC(=O)N/N=C1\CCCCC12CCCCC2 | 4.3% | 6.25% | -4.9% | -16.1% | 2.2% | -11.4%
12 | CCC(C)(O)Cc1ccccc1Cl (stereo unspecified) | 30.1% | 24.1% | 21.9% | 17.1% | 7.2% | 11.8%
13 | CCc1ccccc1NC(=O)NCC(C)C | -7.65% | -20.3% | 5.85% | -3.8% | 2.7% | -4.35%
14 | COc1ccc(C[C@H](N)C(=O)NC2C(CO)OC(n3cnc4c(N(C)C)ncnc43)C2O)cc1 (stereo partly specified) | -1.7% | -35.1% | -18.4% | -0.8% | -26.9% | -17.3%
15 | CCOC(=O)C(C(=O)CC(C)C)C(C)C (stereo unspecified) | -15.9% | -25.2% | 1.1% | -30.4% | 2.95% | -5.7%
16 | CN(C)c1ccc(/C=C(\C#N)c2c(Br)cccc2Br)cc1 | -20.1% | -18.8% | -3.65% | -42.8% | 3.1% | -14.7%
17 | O=C1NCC(C2CC2)(C2CC2)O1 | 8.85% | -16.9% | -5.7% | -34% | 8.7% | -21%
18 | C[N+](C)(C)CC(=O)NC(=O)N/N=C\C(CC#N)CN(Cc1ccccc1)Cc1ccccc1 (stereo unspecified) | 23.5% | 13.7% | 19.1% | 10.6% | 2.35% | 12.2%

Row | Compound | growth inhibition [1] | growth inhibition [2] | growth inhibition [3] | growth inhibition [4] | growth inhibition [5] | growth inhibition [6]
19 | O=C(c1ccccc1)N1OC2C=CC1CC2 (stereo unspecified) | 4.6% | 4.6% | 5.1% | -34.2% | -2.1% | -1.8%
20 | CN(C)c1ccc(/C=N/NC(=O)c2cnc3ccccc3c2)cc1 | -7.05% | -4.95% | -11.3% | -0.4% | 8.1% | 17.4%
21 | Cc1ccc(-c2n[nH]c(=O)n2N2C(=O)C=CC2=O)cc1 | -9.05% | -20.6% | -26.3% | -1.2% | -15.4% | -59.9%
22 | Cc1sc2[nH]c(=O)oc(=O)c2c1C | 44% | -10.1% | 36.2% | 30.1% | 10.5% | 55.8%
23 | Cc1ccc(C(=Nc2ccccc2)N=S(c2ccccc2)c2ccccc2)cc1 | -2.2% | 5.6% | -19% | -16.1% | 2.55% | -30.6%
24 | COC1c2ccccc2C=CN1c1ccc([N+](=O)[O-])cc1[N+](=O)[O-] (stereo unspecified) | 61.8% | 70.4% (active) | 69.2% | 27.4% | 59.1% | 71.2% (active)
25 | N=C(N)SCCSC(=N)N | -13.5% | -8.4% | -30.6% | 9.7% | -16.4% | 12.9%
26 | CCCCCCOC(=O)c1ccccn1 | -5.85% | 1.7% | 0.15% | -91.6% | 17.6% | -26.6%
27 | CCC(C)(C)N | 0.3% | 2.7% | 4.25% | -73.2% | 9.15% | -20.2%
28 | CN(/N=C/c1ccc(Cl)c(Cl)c1)C1=NCCCCN1 | 1.45% | -13.8% | 2.15% | -6.95% | -15.8% | -2.8%
29 | ClC1CC/C=C\CC/C=C/CCC1Cl (stereo unspecified) | 55.7% | 48.1% | 22.1% | 32% | 29.2% | 41.3%
30 | CC(=O)OCC1OC(SC2=NC(=O)/C(=C/c3ccccc3)S2)C(OC(C)=O)C(OC(C)=O)C1OC(C)=O (stereo unspecified) | 40.2% | 35.4% | 55.4% | 15.8% | -4.1% | 43.8%
31 | CC(=O)N(c1ccccc1)c1ccccc1 | 12.8% | 13.2% | 2.6% | 6.05% | -0.2% | 4.1%
32 | CN(C)C1C(CO)OC(n2cnc3c(N)ncnc32)C1O (stereo unspecified) | 21.2% | 12.8% | -19.4% | 22% | -11.8% | -82.2%
33 | CCSCC1(c2ccc(OC)cc2)NC(=O)NC1=O (stereo unspecified) | -20.5% | 2.65% | 7.6% | -10.1% | -10.7% | 1.05%
34 | O=c1[nH]cnc2c1ncn2CCCCO | -0.15% | -5.25% | 1.6% | 2.7% | -0.05% | 10.4%
35 | CCO/C=N\C1=C(C#N)SC2=N/C(=C\c3ccco3)C(=O)N21 | 6.1% | -19.2% | -7.4% | 5.65% | 0.45% | -17.3%
36 | Cc1ccc2c(c1)[nH]c(=S)n2C=C1C(=O)NC(=O)NC1=O | -6.3% | -27.9% | -38% | -10.6% | -7.35% | -15.4%
